SMILES strings stand for the structures. Values without a mark were called inactive. No rule for the calls is given here.
Potency is read from the fitted curve at half-maximal effect.

In the assay the test system is HIV-1 nucleocapsid protein NCp7 (binding to TG oligonucleotide). The assay is described as follows: HIV Nucleocapsid (AID 346).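 Also: potency is for inhibitors that block NC binding and lower polarization.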 To be noted: HIV-1 NC / fluorescein-TGTGTGTG probe, fluorescence polarization. Summed up:
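HIV-1 NC (100 nM) binding to fluorescein-labelled ssDNA TG4xF (10 nM) in Hepes pH 7.5, 250mM NaCl, 1uM ZnCl2, TCEP and 2-mercaptoethanol; compounds pin-transferred, 1 hr room temperature, fluorescence polarization read on CCD imager.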
Take `COc1cccc(-c2cncnc2NCCN2CCOCC2)c1`: the Potency was over 20 µM.

For `O=C(Nc1ccccc1)N1CC2(CCN(C(=O)c3cccc(F)c3)CC2)C1`, the Potency was over 20 µM.

In the case of `O=C(Nc1cccc(F)c1)N1CC[C@@]2(CCCN(C(=O)c3csnn3)C2)C1`, the Potency was over 20 µM.

For `Cn1c(=O)c(-c2ccccc2)nc2cncnc21`, the Potency is over 20 µM.

Consider `COCCn1c(=O)c(-c2ccc(F)c(F)c2)nc2cncnc21`, for which the Potency is over 20 µM.

In the case of `Cc1noc(C)c1C(=O)N1CCC2(CCCN(C(=O)Nc3cccc(F)c3)C2)CC1`, the Potency is over 20 µM.

`COc1cccc(-c2cncnc2NCc2ccccc2)c1`: the Potency is over 20 µM.

For the compound `CNc1ccnc(-c2ccccc2OC)n1`, the Potency is over 20 µM.

Regarding `N#CCCn1c(=O)c(-c2cccs2)nc2cnc(OCc3ccccc3)nc21`, the Potency is over 20 µM.

Consider `CN1CCN(c2cc(-c3ccccc3C(F)(F)F)ncn2)CC1`, for which the Potency is over 20 µM.

Take `CC(C)NC(=O)N1CC[C@@]2(CCCN(C(=O)c3cccn3C)C2)C1`: the Potency was over 20 µM.

As to `O=c1c(-c2cccs2)nc2cnc(Oc3ccccc3)nc2n1C1CC1`, the Potency is over 20 µM.

With `O=c1c(-c2cc(F)cc(F)c2)nc2cnc(N3CCNCC3)nc2n1Cc1ccc(F)cc1`, the Potency was over 20 µM.

As to `COc1ccc(-n2c(=O)c(-c3ccc(F)c(F)c3)nc3cncnc32)cc1`, the Potency was over 4 µM.

Consider `CC(=O)N1CCC2(CC1)CCN(c1ccccn1)CC2`, for which the Potency was over 4 µM.

As to `COc1ccc(CNc2ncncc2-c2ccc(N(C)C)cc2)c(OC)c1`, the Potency is over 20 µM.

(Values after PubChem BioAssay (NCATS).)
